# Source: PubChem
# Giardia killer = kills Giardia lamblia | Giardia lamblia trophozoite viability | activity change, % at 7.66 µM, hits read low | actives 0.15% (n = 340,000); in the data active means activity change below about -80%; inconclusive means between about -30% and that limit;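 further: parasites exposed to compound for two days anaerobically before the ATP read; on the % scale 0 is the no-effect control and ±100 the full control effect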
#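 Giardia trophozoites, 100 cells per well, were exposed to compounds for 48 hrs at 37 deg C under anaerobic conditions; viability was then read as ATP content by bioluminescence after 15-30 min at room temperature.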
# Gal4-VP16 FLuc = counter-screen for ROR gamma inhibitors: Gal4-VP16 reporter; Drosophila S2 Gal4-VP16 UAS-luciferase, luminescence, 20 h; Potency, µM (series often up to 53.6 µM), inactives show at the top dose activity, negative = inhibition, actives largely listed as inhibitors; actives 3.5% (n = 310,000); AID 2546;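 further: Gal4-VP16 expression switched on by copper sulfate through the metallothionein promoter; potency means the concentration at half of the fitted maximal effect; on the % scale 0 is the no-effect control and ±100 the full control effect; nearly all actives have a fitted effect of over 50% in size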
# RORg inh = ROR gamma (mouse) transcription inhibition. Drosophila S2 Gal4-RORgamma UAS-luciferase reporter, 20 h. Potency, µM (top dose mostly 53.6 µM), without a hit: top-dose activity change, negative = inhibition, hits mostly inhibitors. actives 5.4% (n = 310,000). AID 2551; further: potency means the concentration at half of the fitted maximal effect; on the % scale 0 is the no-effect control and ±100 the full control effect; nearly all actives have a fitted effect of over 60% in size
# Target sequence (P51450 whole entry, looked up, the tested form may be a part): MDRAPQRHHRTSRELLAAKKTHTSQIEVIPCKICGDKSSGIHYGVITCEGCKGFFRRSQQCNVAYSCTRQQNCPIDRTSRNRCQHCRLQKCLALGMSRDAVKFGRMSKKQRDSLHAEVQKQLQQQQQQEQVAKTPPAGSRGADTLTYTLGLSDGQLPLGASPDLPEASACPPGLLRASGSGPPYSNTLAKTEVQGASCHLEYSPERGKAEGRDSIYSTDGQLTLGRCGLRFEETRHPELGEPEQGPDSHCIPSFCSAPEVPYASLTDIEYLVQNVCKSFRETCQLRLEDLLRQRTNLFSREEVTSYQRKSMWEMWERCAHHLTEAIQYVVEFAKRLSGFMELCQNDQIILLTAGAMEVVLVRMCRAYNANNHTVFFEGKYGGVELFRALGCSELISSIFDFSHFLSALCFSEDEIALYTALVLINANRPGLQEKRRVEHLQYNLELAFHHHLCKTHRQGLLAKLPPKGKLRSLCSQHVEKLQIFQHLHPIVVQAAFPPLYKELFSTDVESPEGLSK
#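 ROR gamma transcriptional activity was tracked as Gal4-UAS luciferase output in stably transfected Drosophila Schneider cells, with compound added 1 hr before 700 uM copper sulfate induction and a 20 hr ambient-temperature incubation.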
# ERG-DNA inh = blocks human ERG Ets domain binding to DNA | actives 0.028% (n = 370,000) | Potency, µM (series often up to 76.9 µM), inactives show at the highest dose FP activity, negative = inhibition, hits mostly inhibitors | P11308 | fluorescence polarization, His-ERG Ets domain / labelled DNA | AID 624246; active means well fitted inhibition curve with a large enough effect in the polarisation, with a control signal flat; inconclusive means small, poorly fitted or top-dose-only effect, or effect the other way, or a change in a side signal; inactive means no such curve, though single readings can be large or run the other way; the % refers to the polarisation;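 further: polarization taken with two DNA probes labelled with fluorescein and Texas red; potency means the concentration at half of the fitted maximal effect; % of control where 0% means no effect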
#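 His-tagged ERG Ets domain (1 uM in the protein solution; 300mM KCl, 50mM Tris-HCl, 1mM EDTA, 1mM DTT, pH 7.5) received compound, then a probe mix of 5 nM fluorescein-DNA and 100nM Texas-615-DNA. Fluorescence polarization was read for both dyes.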
# Integrin act MD = activators of alpha7 integrin expression for muscular dystrophy; alpha7betagal myoblasts, beta-gal FDG fluorescence, 48 h; Potency, µM (doses to about 38.3 µM), for the others: at the top dose activation, actives largely listed as activators; actives 0.064% (n = 350,000);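 further: potency means the concentration at half of the fitted maximal effect; 100% = response of the positive control SU9516; nearly all actives have a fitted effect of over 60% in size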
#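 Alpha7betagal+/- myoblasts (passage 13) were plated 16-24 hr, then exposed to compounds (1:260 dilution of DMSO stock) for 48 hours at 37C. After MPER lysis, β-galactosidase reporter activity was read as FDG fluorescence (ex 480/em 540) after 30 minutes.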
# Numbers without * were called inactive; u = inconclusive; x = no result given; [ ] = another dose, or the depositor's remark. The sample as a whole holds a higher share of hits than the screen did. Unless noted, the call rests on the fitted dose curve; in most records, active means well fitted curve in the direction sought with a large enough effect; inconclusive means small, poorly fitted or top-dose-only effect, or another doubt; inactive means no such curve, though single readings can be large; an effect the other way counts as inactive or inconclusive.
SMILES,Giardia killer,Gal4-VP16 FLuc,RORg inh,ERG-DNA inh,Integrin act MD
O=C(Nc1cc2c(cc1C(=O)c1ccc(Br)cc1)OCCO2)c1ccc(Cl)cc1,x,x,x,-2%,x
CCOC(=O)CSc1ccc(-c2nc3cc(C)c(C)cc3[nH]2)cn1,-21,u,18µM*,11%,19%
COc1ccc(C(=O)NC(=S)N(Cc2ccccc2)Cc2ccccc2)cc1,-1,0.56µM*,0.16µM*,6%,-47%
COc1ccc(-n2ncc(C(=O)N3CCc4ccccc4C3)c2C2CCN(C(=O)OC(C)(C)C)CC2)cc1,x,x,x,1%,x
COc1ccc(OCC(=O)Nc2ccc(C)cc2)cc1,11,8%,-1%,1%,3%
CCOc1ccc(-c2nnc(SCC(=O)Nc3cccc(C#N)c3)o2)cc1,x,x,x,9%,x
Cc1ccn2c(NC3CCCC3)c(-c3ccccn3)nc2c1,-4,-17%[10 µM],3.5µM*,-11%,-61%
O=C1NC(=S)N/C1=C/c1cccc([N+](=O)[O-])c1,-9,9%,-7%,-9%,-29%
O/C(=C\c1nc2ccccc2nc1/C=C(\O)c1ccccc1)c1ccccc1,u,5%[10 µM],10µM*,5%,-20%
C=C1C(=O)[C@@]23[C@H](O)C[C@@H]4C(C)(C)CC[C@H](O)[C@@]4(C)[C@@H]2CC[C@@H]1[C@H]3O,-11,5.6µM*,2.8µM*,-1%,-5%
O=C(CCN1CCN(c2ccccc2)CC1)N/N=C/c1ccccc1O,5,6.3µM*,2µM*,3%,-7%
O=S(=O)(NC(=S)c1ccccc1)c1ccccc1,0,x,x,7%,-4%
CC(=O)c1sc(NC(=O)C=C(C)C)nc1C,5,10%,22%,-9%,9%
CCOC(=O)c1c(C)[nH]c(C(=O)N/N=C\c2ccccc2Cl)c1C,4,u,8.9µM*,-6%,15%
NC(=S)Cc1nc(-c2ccccc2)cs1,7,8.9µM*,11µM*,-8%,-16%
Cc1nc2ccccc2c(=O)n1/N=C/c1cc(Br)ccc1O,-20,u,13µM*,-4%,-28%
Cc1ccc(N2C(=O)CSC23C(=O)N(CC(=O)NCCc2ccccc2)c2ccccc23)cc1C (stereo not drawn),x,x,x,-2%,x
COc1cccc(-c2nnc(-c3ccc(C)o3)o2)c1,-15,u,11µM*,0%,-18%
COc1ccc(N2CCN(C(=O)CSc3nnc4c(C)cc5ccccc5n34)CC2)cc1,-1,-5%,-28%[10 µM],-2%,24%
O=C(NC(=S)Nc1nc(-c2ccccc2)cs1)c1cncc(Br)c1,2,u,1.6µM*,x,3%
COc1ccc(NC(=S)NC(=O)c2cncc(Br)c2)c(OC)c1,-16,u,2.5µM*,14%,18%
COc1ccccc1CC(=O)Nc1ccc2nc(Nc3cccc(Cl)c3)cc(C)c2c1,x,x,x,-3%,x
C=CCNC(=S)NC(=O)c1csc([N+](=O)[O-])c1,u,u,u,1%,7%
COc1ccc(/C=C\C(=O)Oc2cccc(/C=N/NC(=O)Cc3ccc(OC)c(OC)c3)c2)cc1,15,13µM*,-28%,x,-20%
Fc1ccccc1NC(=S)N(CCN1CCCCCC1)Cc1cccs1,-12,-3%[10 µM],12%,-2%,9%
SMILES,Giardia killer,Gal4-VP16 FLuc,RORg inh,ERG-DNA inh,Integrin act MD
O=C(NCCCCNC(=O)C(F)(F)F)C(F)(F)F,-9,-2%[10 µM],9%,-3%,0%
O=C(N/N=C/c1ccc(OCc2ccc(F)cc2)cc1)c1ccccc1,0,-11%,32%,10%,-28%
Cc1cc(Cl)ccc1NC(=S)NCCCO,10,-2%,7%,-1%,-34%
COc1ccc(-c2cc(C(=O)NC(Cc3cc4ccccc4[nH]3)C(=O)O)c(C)o2)cc1OC (stereo not drawn),9,8%,-5%,0%,-4%
CCNC(=S)NC(=NCc1cccnc1)Nc1nc(C)cc(C)n1,4,u,11µM*,u,0%
CSCC[C@H](NC(=O)[C@H](CC(C)C)NC(=O)CCNC(=O)[C@@H](NC(=O)[C@H](Cc1ccccc1)NC(=O)[C@H](CO)NC(=O)[C@@H](N)CC(=O)O)C(C)C)C(N)=O,x,-4%,-10%,x,x
CCC1CCCCN1CC(=O)c1c(C)[nH]c2cc(C)ccc12 (stereo not drawn),1,-7%,1%,0%,-1%
O=C(Nc1ccc(N2CCOCC2)c(Cl)c1)c1ccc2c(c1)OCCO2,-12,u,0.79µM*,-1%,4%
COc1cccc(-c2nnc(-c3ccco3)o2)c1,-3,-28%,-35%,-1%,0%
COc1c2c(cc3c1C(CC(O)Cc1ccccc1)N(C)CC3)OCO2 (stereo not drawn),-1,3%,36%,4%,22%
CC(C)c1cccc(-c2ccc3c(c2)S(=O)(=O)c2cccc(C(=O)NCc4ccccc4Cl)c2C3=O)c1,-28,x,x,-12%,20%
Cc1ccc2cc3cc(C(=O)NC4CCCCC4)oc3nc2c1,-23,u,0.56µM*,8%,-10%
Cc1cccc(NC(=S)NCc2cccs2)c1C,-10,10µM*,3.5µM*,0%,-34%
CN(Cc1c(C(=O)N/N=C/c2cccc(F)c2)nnn1-c1nonc1N)c1ccccc1,-13,-5%,-15%,-6%,5.6µM*
COc1cc(OC)c(NC(=O)c2noc3c2CSc2ccccc2-3)cc1Cl,x,x,x,-9%,x
Nc1ncnc2c1[nH]c(=S)n2C1OC(CO)C(O)C1O (stereo not drawn),31,x,x,x,x
O=C(NC(=S)Nc1ccc(N2CCOCC2)cc1)c1ccc2c(c1)OCCO2,0,u,8.9µM*,5%,-33%
COc1cc(C[C@H]2C(=O)OC[C@@H]2Cc2ccc(OC)c(OC)c2)ccc1O,x,1.1µM*,6.3µM*,x,x
CC/C(O)=C(\C#N)c1nnc2n1CCCCC2,-12,u,13µM*,0%,14%
CCOc1ccc(S(=O)(=O)NCCCN2CCOCC2)c2ccccc12,1,-6%,-1%,2%,-24%
CCSC(=S)c1c(C)[nH]n(-c2ccccc2)c1=O,-2,1.1µM*,0.35µM*,8%,42%
Cc1ccc(S(=O)(=O)N(C)C)cc1NC(=O)c1cncc(Br)c1,3,2.5µM*,10µM*,-6%,10%
CCOC(=O)c1cnc2c(OC)cccc2c1N1CCN(c2ccc(OC)cc2)CC1,11,2.2µM*,-5%,0%,-6%
Cc1cnc(NC(=O)C2CCC(C(C)(C)C)CC2)s1 (stereo not drawn),0,u,u,-8%,4%
c1ccc2c3c([nH]c2c1)[C@@H]1[C@H]2CC[C@H]([C@H]4CCCN[C@H]42)N1CC3,x,-3%[17 µM],0%[16.9 µM],x,x
Cc1cccc2c1-c1sc(C(=O)Nc3nccs3)cc1CO2,-14,5.6µM*,4.5µM*,14%,-5%
